Among the data in PubChem BioAssay (NCI) are growth values, retold here.

Compounds without any hit were thinned out: in the full panel of roughly 83,000, 20% have a hit.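 Compound tested at a single concentration for 48 hours in 96-well plates; a percent growth value below 10 was scored as active.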 A number with no mark means an inactive call. The source made the active and inactive calls.

For the experiment, the system named is MDA-MB-468 breast. Put plainly: NCI-60 one-dose screen, 48 h (100 = growth as untreated, 0 = no growth, -100 = all killed). The conditions noted are these: 10 µM unless noted. How it is done: Growth inhibition of the MDA-MB-468 human Breast tumor cell line is measured as a screen for anti-cancer activity. Cells are grown in 96 well plates and exposed to the test compound for 48 hours. Compounds are tested at a single concentration, which is 10^-5 M for most compounds. The reported endpoint is percent growth (GI% or GIPRCNT), where numbers from 0 - 100% represent growth inhibition, and numbers from -100% - 0 represent cell death. For example, a value of 40 represents 60% growth inhibition. A value of 0 means no net growth occurred over the course of the experiment. A value of -40 indicates 40% of cells at the beginning of the experiment died by the end of the experiment. A value of -100 means all cells are dead at the end of the experiment.
NCI-60 Human Tumor Cell Lines Screen was performed using the standard one-dose NCI protocol, which is described in more detail at https://dtp.cancer.gov/discovery_development/nci-60/default.htm.
Compounds with GIPRCNT values below 10 were considered active. Activity score was based on GIPRCNT using the following formula: […]
Score is 0 for GIPRCNT values of 100 or above, 50 for GIPRCNT values of 0, and 100 for GIPRCNT values of -100.
On to `COc1cc(-c2csc(NC(=O)c3ccc(N4CCOCC4)c(C(F)(F)F)c3)n2)cc(OC)c1OC`, for which the growth is 27.2%.
Turning to `Cc1cc(N)cc(C)c1-c1c(Br)cc(N)cc1Br`, the growth was -28% (active).
As for `COc1ccc2c(O)c(/C=C3\N=Nc4nc(C)ccc43)oc2c1CC1CCNCC1`, the growth was 0.98% (active).
Under `O=C(Nc1ccc(Cl)cc1)c1cc2ccccc2cc1OP(=O)(O)O` stands 71.3%; under `Oc1ccc(Nc2nccc(-c3ccc4ccccc4c3)n2)cc1`, 20.7%.
On to `Cc1ccc(SC2c3ccc(C)cc3Oc3nc(N)c(C#N)c(N)c32)cc1` (stereo not given), for which the growth is -36.5% (active).
Under `COc1ccc2c(c1)c(CC(=O)[Se]CC(=O)O)c(C)n2C(=O)c1ccc(Cl)cc1` stands 86.9%.
Take `CCCCCCCCCCCCCCCCCCOc1ccccc1CC(=O)OCC[N+]1(C)CCOCC1`: the growth was 51.9%.
In the case of `COc1cc2nc(-c3ccc(Cl)cc3)cc(OCCCN3CCCC3)c2cc1OC`, the growth was 43.5%.
For the compound `CN1C(=O)CCC(N2C(=O)c3cccc(NCCOCCOCCNC(=O)c4cc5c(o4)C(=O)c4ccccc4C5=O)c3C2=O)C1=O` (stereo not given), the growth was -28.3% (active).
On to `CCCc1c(OC(=O)c2ccccc2)nc2[nH]c(=O)sc2c1C`, for which the growth was 84.4%.
Regarding `Cc1ccc(F)cc1NC(=O)c1cc(Cl)ccc1Nc1ccccc1`, the growth is 61.8%.
On to `CCc1ccc2c(c1)N(CCO)C1=C(C(=O)OC1)C2c1cccc(Br)c1` (stereo not given), for which the growth is 25.8%.
The result for `COc1cc(-n2nc(C(=O)Nc3ccc(C(=O)O)cc3)nc2-c2ccccc2)cc(OC)c1OC` reads 0.458% (active); that for `O=C(/C=C/c1ccc(Cl)cc1)c1cccc(OCCCOc2cccc(C(=O)/C=C/c3ccc(Cl)cc3)c2)c1`, 92.9%.
Under `CCOP(C)(=O)/C(Cc1ccc(OC)c(OC)c1)=N\O` (stereo not given) stands 96.5%; under `CCOc1c(C#N)c(Nc2ccc(S(N)(=O)=O)cc2)c(C#N)c2nnc(C)n12`, 105%; under `Cc1ccc2nc(Cl)c(Cn3nnnc3SCc3ccccc3)cc2c1`, 90.4%.
As to `CSc1nc(N)nc2c1ncn2C`, the growth is 108%.
For `NC(=O)C1CC2C=CC1C2` (stereo not given), the growth is 109%.
Take `CC(=O)CC(C)(C)c1ccc(Cl)cc1`: the growth is 90.4%.
For `COc1cc(-c2cc(/C=C3\CCCCC3=O)[nH]n2)cc(OC)c1OC`, the growth is 85.2%.
Regarding `NC(=S)N/N=C/c1ccc(OC(=O)COc2ccc(Cl)cc2)cn1`, the growth is 24.6%.
On to `Cc1ccc(NCc2cn(-c3ccc(C(=O)O)cc3)nc2-c2ccc(C(=O)O)cc2)cc1`, for which the growth was 120%.
Under `Cc1ccc(N(C(=O)CCc2c[nH]c3ccccc23)[C@H](C(=O)Nc2ccc(Cl)cc2)c2cccc([N+](=O)[O-])c2)cc1` stands 91.3%; under `COc1ccc(C(=O)/C=C/c2cccnc2Nc2cc(OC)c(OC)c(OC)c2)cc1`, 9.95% (active).
Consider `COc1ccc(OC)c([C@H]2c3[nH]c4ccccc4c3C[C@H]3C(=O)N(CCCCCCC(=O)NO)CC(=O)N23)c1`, for which the growth was 74.9%.
Under `COc1cc2oc(-c3cccc(C(=O)Nc4ccc(Cl)cc4)c3)cc(=O)c2c(OCCNC(=O)[C@@H](N)CO)c1OC` stands -85.6% (active); under `Cc1ccc(C)c2c1C(O)(C#Cc1ccccc1)c1ccccc1C2(O)C#Cc1ccccc1` (stereo not given), 58.1%.
`COC(=O)[C@@H](CCCCNC(=O)[C@]12CCC(C)(C)C[C@@H]1C1=CC[C@@H]3[C@@]4(C)C/C(=C/c5ccco5)C(=O)C(C)(C)[C@@H]4CC[C@@]3(C)[C@]1(C)CC2)NC(=O)[C@]12CCC(C)(C)C[C@@H]1C1=CC[C@@H]3[C@@]4(C)C/C(=C/c5ccco5)C(=O)C(C)(C)[C@@H]4CC[C@@]3(C)[C@]1(C)CC2`: the growth was 109%.
The result for `CCn1cc(CNc2ccc(C(=O)Nc3ccc4ccccc4c3)cc2)c(C)n1` reads 24.5%; that for `C=C1CC[C@@H]2[C@](C)(COC(C)=O)[C@H](OC(C)=O)CC[C@@]2(C)[C@@H]1CC(Nc1ccc(S(=O)(=O)NC(C)=O)cc1)C1=CCOC1=O` (stereo not given in full), -53.9% (active); that for `Cc1ccc2nc(NC(=O)CSc3nc(-c4ccccc4)c(C#N)c4nnnn34)sc2c1`, 107%.
Turning to `CO[C@H](C(=O)[C@@H](O)[C@@H](C)O)[C@@H]1Cc2cc3cc(O[C@H]4C[C@@H](O[C@H]5C[C@@H](O)[C@H](O)C(C)O5)[C@H](O)C(C)(O)O4)cc(O)c3c(O)c2C(=O)[C@H]1O[C@H]1C[C@@H](O[C@H]2C[C@@H](O[C@H]3C[C@@H](OC)[C@H](O)C(C)O3)[C@@H](O)C(C)O2)[C@H](O)C(C)O1` (stereo not given in full), the growth is 14%.
In the case of `C=C(C(N)=O)C(N)C(=O)O` (stereo not given), the growth was 121%.
Turning to `N#CC(C#N)=C(C#N)c1c[nH]c2ccccc12`, the growth is 38.8%.
For the compound `CCCCCCCCCCN1CC2CCCCC2C1` (stereo not given), the growth is 54.7%.
As for `O=C(CCl)NNc1nccc(Nc2ccc(S(=O)(=O)Nc3ccncc3)cc2)n1`, the growth is 31.5%.
With `CC(=O)c1c(C)[nH]c(-c2nc3ccc(N4CCN(C)CC4)cc3[nH]2)c1-c1ccc2c(c1)OCCO2`, the growth is 12.6%.
As to `CCOC(=O)c1ccc(N(CCC(=O)O)C(C)=O)cc1`, the growth is 99.9%.
